Data taken from PMC12431657, “Discovery and mechanistic insights of dibenzoylmethane as a broad spectrum inhibitor of coronavirus” (PLOS Pathogens, 2025).
Counter-ions that a name gives are not always drawn. Like-named read-outs stand apart in the source and are kept apart here. Out of some 3,300 compounds screened, about 95 (3%) showed an effect of 50% or more. The sample holds strong results, similar compounds and a random draw of the others, so the mix is not that of the screen.

Test system: HCoV-229E
Design: species or system Huh-7; HTS, protection from HCoV-229E induced cell death, luminescent cell viability (CellCounting-Lite 2.0), inhibition rate
Details: 24 h post infection, 1 h compound pre-incubation, 10 µM, inhibitor

| SMILES | 229E Inhibition rate [%] | 229E Inhibition rate (229E Inhibition rate, 24 h) [%] |
| --- | --- | --- |
| C/C(=C\CC[C@@H](C)[C@H]1CC[C@@]2(C)C3=CC[C@H]4C(C)(C)[C@@H](O)CC[C@]4(C)C3=CC[C@]12C)CO [Ganoderol B] | 7.7 |  |
| C=C(CC[C@@H](C(=O)O)[C@H]1[C@H](O)C[C@@]2(C)C3=CC[C@H]4C(C)(C)[C@@H](O)CC[C@]4(C)C3=CC[C@]12C)C(C)C [Dehydrotumulosic acid] | 8.5 |  |
| CC1(C)O[C@H]2CC(=O)OC[C@]23[C@H]2CC[C@@]4(C)[C@H](c5ccoc5)OC(=O)[C@H]5O[C@]54[C@]2(C)[C@@H](O)C(=O)[C@@H]13 [Rutaevin] | 0 |  |
| COc1cc(O)cc(OC)c1 [3,5-Dimethoxyphenol] | 32.7 |  |
| COc1cc(OC)cc(OC)c1 [1,3,5-Trimethoxybenzene] | 55.2 |  |
| COc1ccc(OC)cc1 [1,4-Dimethoxybenzene] | 21 |  |
| O=C1N[C@@H](Cc2ccccc2)C(=O)N2CCC[C@@H]12 [Cyclo(L-Phe-L-Pro)] | 11.1 |  |
| Oc1ccc(CCc2cc(O)cc(O)c2)cc1 [Dihydroresveratrol] | 10.7 |  |
| CCCCCCCCCCCCCCCc1cc(O)cc(O)c1 [5-Pentadecylresorcinol] | 51.7 |  |
| CCCCCCCCCCCC1=C(O)C(=O)C=C(O)C1=O [Embelin] | 12.3 |  |
| O=c1c(O)c(-c2ccc(O)cc2)oc2c(O)c(O)cc(O)c12 [Herbacetin] | 0 |  |
| O=C1CCC[C@@H]2[C@H]3CCCN4CCC[C@@H](CN12)[C@H]34 [Allomatrine] | 8.4 |  |
| COC[C@@H]1Cc2cc(OC)c3c(c2[C@H](c2ccc(OC)c(OC)c2)[C@H]1COC)OCO3 [Hypophyllanthin] | 24.8 |  |
| C=C1C(=O)O[C@H]2C[C@@H](C)[C@@H]3[C@@H](OC(C)=O)C[C@H](O)[C@@]3(C)[C@@H](OC(C)=O)[C@H]12 [Britannin] | 3 |  |
| C=C1C(=O)O[C@H]2C[C@@H](C)[C@@H]3CCC(=O)[C@@]3(C)[C@@H](OC(C)=O)[C@H]12 [Ergolide] | 57.9 |  |
| C=C1C(=O)O[C@H]2C[C@@H](C)[C@@H]3C=CC(=O)[C@@]3(C)[C@@H](OC(C)=O)[C@H]12 [Bigelovin] | 4.5 |  |
| CC1(C)O[C@H]2CC(=O)OC[C@@]23[C@H]1CC(=O)[C@@]1(C)C2=CC(=O)O[C@@H](c4ccoc4)[C@]2(C)CC[C@@H]13 [Deoxylimonin] | 9.8 |  |
| CC(=O)O[C@@]12CO[C@@H]1C[C@@H](O)[C@@]1(C)C(=O)[C@H](O)C3=C(C)[C@@H](OC(=O)[C@H](O)[C@@H](NC(=O)c4ccccc4)c4ccccc4)C[C@@](O)([C@@H](OC(=O)c4ccccc4)[C@H]21)C3(C)C [7-Epi 10-desacetyl paclitaxel] | 21.4 |  |
| O=C(N[C@H](COC(=O)[C@H](Cc1ccccc1)NC(=O)c1ccccc1)Cc1ccccc1)c1ccccc1 [Asperphenamate] | 18 |  |
| CCCCC/C=C\C/C=C\CCCCCCCC(=O)NCc1ccccc1 [N-Benzyllinoleamide] | 24.5 |  |

| SMILES | 229E Inhibition rate [%] | 229E Inhibition rate (229E Inhibition rate, 24 h) [%] |
| --- | --- | --- |
| CCCCCCCC/C=C\CCCCCCCC(=O)NCc1ccccc1 [N-Benzyloleamide] | 52.8 |  |
| CCCCCC/C=C\CCCC(=O)O [cis-5-Dodecenoic acid] | 63.5 |  |
| CCCCCCCCCCCCCCCCCC(=O)NCc1ccccc1 [N-Benzyloctadecanamide] | 46.3 |  |
| CCCCCCCCCCC/C=C\CCCCC(=O)O [Petroselinic acid] | 0 |  |
| CCCCCCCC/C=C\CCCCCCCC(=O)O [Oleic acid] |  | 9.2 |
| Nc1nc(=O)n([C@H]2C[C@H](O)[C@@H](CO)O2)cc1CO [5-Hydroxymethyl-2’-deoxycytidine] | 0 |  |
| OC[C@H]1OC(O)[C@H](O)[C@H](O)[C@@H]1O (stereo partly drawn) [D-Allose] | 0 |  |
| C=C(C)[C@@H]1CC[C@]2(COC(C)=O)CC[C@]3(C)[C@H](CC[C@@H]4[C@@]5(C)CC[C@H](OC(C)=O)C(C)(C)[C@@H]5CC[C@]43C)[C@@H]12 [Betulin diacetate] | 4.9 |  |
| O=c1ccc2cc3ccoc3c(O)c2o1 [Xanthotoxol] | 35.1 |  |
| CC(C)=CC[C@@H](OC(=O)C=C(C)C)C1=CC(=O)c2c(O)ccc(O)c2C1=O [β,β-Dimethylacrylshikonin] | 50.2 |  |
| CC(=O)O[C@@H](CC=C(C)C)C1=CC(=O)c2c(O)ccc(O)c2C1=O [Acetylalkannin] | 10.1 |  |
| CC(C)=CC[C@H](OC(=O)C=C(C)C)C1=CC(=O)c2c(O)ccc(O)c2C1=O [β,β-Dimethylacrylalkannin] | 17.4 |  |
| C[n+]1cccc(C(=O)[O-])c1 [Trigonelline] |  | 7.5 |
| O=c1cc(-c2ccccc2)oc2cc(O[C@@H]3O[C@H](CO)[C@@H](O)[C@H](O)[C@H]3O)c(O)c(O)c12 [Oroxin A] | 34.7 |  |
| CC(=O)c1ccc[nH]1 [2-Acetylpyrrole] | 51.6 |  |
| O=C(O)c1ccc[nH]1 [Pyrrole-2-carboxylic acid] | 6.8 |  |
| CC(=O)c1ccccc1 [Acetophenone] | 31.9 |  |
| CCCCCCCCC1=C(CCCCCCCC(=O)O)C1 [Sterculic acid] | 20 |  |
| CC(=O)NCCCCCN [N-(5-Aminopentyl)acetamide] | 61.9 |  |
| CC(=O)NCCCCNCCCN [N8-Acetylspermidine dihydrochloride] | 37.4 |  |

| SMILES | 229E Inhibition rate [%] | 229E Inhibition rate (229E Inhibition rate, 24 h) [%] |
| --- | --- | --- |
| CC(=O)NCCCCN [N-Acetylputrescine hydrochloride] | 17.4 |  |
| C[C@@]1(C(=O)O)CC[C@]2(C)CC[C@]3(C)C4=CC(=O)c5c(cc(O)c(O)c5C=O)[C@]4(C)CC[C@@]3(C)[C@@H]2C1 [Demethylzeylasteral] | 6.3 |  |
| CCCCCCC/C=C/C(=O)CCc1ccc(O)c(OC)c1 [[8]-Shogaol] | 39.3 |  |
| C/C=C1/CN2CCc3c([nH]c4ccccc34)[C@@H]2C[C@@H]1/C(=C/OC)C(=O)OC [Geissoschizine methyl ether] | 0 |  |
| C/C=C1/CN2[C@H]3Cc4c([nH]c5ccccc45)[C@]2(O)C[C@@H]1[C@@]3(CO)C(=O)OC [16-Epivoacarpine] | 7.1 |  |
| C/C=C1/CN2[C@@H]3C[C@@]45c6ccccc6N[C@]4(O3)[C@@H]2C[C@@H]1[C@H]5C(=O)OC [Picrinine] | 51.7 |  |
| O=C(O)CNC(=O)/C=C/c1ccccc1 [Cinnamoylglycine] | 41.7 |  |
| O=C(O)C[C@@](O)(C(=O)O)[C@H](O)C(=O)O [(-)-Hydroxycitric acid] | 12.3 |  |
| CC(C)=C/C=C1\O[C@@H]2CC(C)=CC(=O)[C@@H]2[C@]1(C)O [Bisabolangelone] | 30 |  |
| O=Cc1ccc(O)cc1 [p-Hydroxybenzaldehyde] | 10.9 |  |
| CC(C)=CCC[C@](C)(O)[C@H]1CC[C@]2(C)[C@@H]1[C@H](O)C[C@@H]1[C@@]3(C)CC[C@H](O)C(C)(C)[C@@H]3[C@@H](O[C@@H]3O[C@H](CO)[C@@H](O)[C@H](O)[C@H]3O[C@@H]3O[C@@H](C)[C@H](O)[C@@H](O)[C@H]3O)C[C@]12C [Ginsenoside Rg2] | 54.2 |  |
| CC(C)=CCC[C@](C)(O)[C@H]1CC[C@]2(C)[C@@H]1[C@H](O)C[C@@H]1[C@@]3(C)CC[C@H](O)C(C)(C)[C@@H]3[C@@H](O[C@@H]3O[C@H](CO)[C@@H](O)[C@H](O)[C@H]3O[C@@H]3O[C@H](CO)[C@@H](O)[C@H](O)[C@H]3O)C[C@]12C [Ginsenoside Rf] | 28.3 |  |
| CC(C)=CCC[C@](C)(O[C@@H]1O[C@H](CO)[C@@H](O)[C@H](O)[C@H]1O)[C@H]1CC[C@]2(C)[C@@H]1[C@H](O)C[C@@H]1[C@@]3(C)C[C@@H](O)[C@H](O[C@@H]4O[C@H](CO)[C@@H](O)[C@H](O)[C@H]4O[C@@H]4O[C@H](CO)[C@@H](O)[C@H](O)[C@H]4O)C(C)(C)[C@@H]3CC[C@]12C [Gypenoside XLVI] | 10.6 |  |
| CC(C)=CCC[C@@](C)(O)[C@H]1CC[C@]2(C)[C@@H]1[C@H](O)C[C@@H]1[C@@]3(C)C[C@@H](O)[C@H](O[C@@H]4O[C@H](CO)[C@@H](O)[C@H](O)[C@H]4O[C@@H]4O[C@H](CO)[C@@H](O)[C@H](O)[C@H]4O)C(C)(C)[C@@H]3CC[C@]12C [Gypenoside LI] | 0 |  |
| CC(C)=CCC[C@](C)(O)[C@H]1CC[C@]2(C)[C@@H]1[C@H](O)C[C@@H]1[C@@]3(C)C[C@@H](O)[C@H](O[C@@H]4O[C@H](CO)[C@@H](O)[C@H](O)[C@H]4O[C@@H]4O[C@H](CO)[C@@H](O)[C@H](O)[C@H]4O)C(C)(C)[C@@H]3CC[C@]12C [Gypenoside L] | 61.5 |  |
| CC(C)=CCC[C@@](C)(O)[C@H]1CC[C@]2(C)[C@@H]1[C@H](O)C[C@@H]1[C@@]3(C)CC[C@H](O)C(C)(C)[C@@H]3[C@@H](O[C@@H]3O[C@H](CO)[C@@H](O)[C@H](O)[C@H]3O[C@@H]3O[C@@H](C)[C@H](O)[C@@H](O)[C@H]3O)C[C@]12C [20(R)-Ginsenoside Rg2] | 5.2 |  |
| COc1ccc([C@H]2OC[C@H]3[C@@H]2CO[C@H]3c2ccc(O[C@@H]3O[C@H](CO)[C@@H](O)[C@H](O)[C@H]3O)c(OC)c2)cc1OC [Phillyrin] | 0 |  |
| COc1cc(C2Oc3cc([C@H]4Oc5cc(O)cc(O)c5C(=O)[C@@H]4O)ccc3OC2CO)ccc1O (stereo partly drawn) [Silybin] | 13 |  |
| COc1cc([C@@H]2[C@H]3CO[C@@]4(O)C(=O)[C@@H]2C=C([C@H]2Oc5cc(O)cc(O)c5C(=O)[C@@H]2O)[C@@H]34)ccc1O [Silydianin] | 51.4 |  |
| COc1cc(C2Oc3ccc([C@H]4Oc5cc(O)cc(O)c5C(=O)[C@@H]4O)cc3OC2CO)ccc1O (stereo partly drawn) [Isosilybin] | 0 |  |
